A short description of the test: bead-bound aptamer signal quenching artefacts – biochemical, powder set 1, flow cytometry, artefact control for GRK2 aptamer binding project, dose response (AID 588496). The following applies: Bead-bound FAM RNA aptamer fluorescence quenching; MCF span: fluorescence change max-min concentration, stronger effect = higher value; fluorescence ratio to DMSO: at 11.1 µM, stronger effect = lower value.

Some of the results follow. The source made the active and inactive calls.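 How the source made its calls: active means compounds that dim the fluorescent label, raw bead signal shifting by over 33 units between lowest and highest dose; inactive means the rest.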

Consider `O=C(CCS(=O)(=O)c1ccc(Br)cc1)NCCc1ccc(Cl)cc1`, for which the MCF span is 3.2 and the fluorescence ratio to DMSO is 99% (inactive).

For the molecule `COc1ccc(Cl)cc1NC(=O)CCS(=O)(=O)c1ccc(Br)cc1`, the MCF span was -1.1 and the fluorescence ratio to DMSO is 98% (inactive).

Values taken from PubChem BioAssay AID588496 (NMMLSC, 2011).
